# Screen size: about 290,000 compounds; about 1,800 (0.62%) were called active. Shown is part of a subset that was picked to be rich in actives. Values without a mark were called inactive. Cut-off read from the data, not from the text of the source: active = inhibition above about 50%; inactive = the rest.
# Experiment: inhibition of NOD2-driven NF-kB reporter – cell-based, luminescence, uHTS, HEK293 (AID 1566)
# Conditions: HEK293 NOD2/NF-kB luciferase reporter, at 4 µM, active compounds read high
row,Structure (SMILES),inhibition
1,CCOC(=O)CN1C(=O)S/C(=C/c2ccc(O)c([N+](=O)[O-])c2)C1=O,-11.2%
2,CC1(C)CC(=O)C=C(N2CCN(C3=CC(=O)CC(C)(C)C3)CC2)C1,-10.7%
3,Cc1ccc(C(C#N)c2ccc3c(C(F)(F)F)cc(C(F)(F)F)nc3n2)cc1 (centres undefined),19.1%
4,COCC(C)n1c(C)cc(C(=O)COC(=O)CNC(=O)c2ccccc2)c1C (centres undefined),20.5%
5,CCN(CC)c1ncnc2ccc(Br)cc12,65.5% (active)
6,CCc1ccc(-c2nnn(CCC(=O)OC)n2)cc1,54.4% (active)
7,COc1ccc(Nc2nc3ccccc3nc2NS(=O)(=O)c2cccs2)cc1,37.8%
8,CCCNC(=O)c1cc(S(=O)(=O)N2CCc3ccccc32)cn1C,52.1% (active)
9,COC(=O)Cc1ccc(NC(=O)c2ccc(NC(=O)c3ccco3)cc2)cc1,0.9%
10,CCN(CC(=O)Nc1ccc(N2CCOCC2)cc1)C(=O)c1ccc(C#N)cc1,0.4%
11,CN(Cc1nc(Cc2ccccc2F)no1)Cc1cccc2ncccc12,19.2%
12,CCN(CC)C(=O)CNc1ccc(C(F)(F)F)cc1[N+](=O)[O-],4.7%
13,CCC(C)(C)C1CCC2(CC1)NC(=O)N(CC(=O)N(C)CC(=O)Nc1ccccc1C(F)(F)F)C2=O (centres undefined),52.8% (active)
14,CCOc1ccc(-c2nc3n(c(=O)c2C#N)CCS3)cc1,-0.8%
15,CC1(C)CC(=O)C=C(C(=O)N2CCCC(C(=O)c3cccc(C(F)(F)F)c3)C2)O1 (centres undefined),15.7%
16,O=C(NCCc1ccccc1)C1CCCN(c2ncnc3c2nc2n3CCCCC2)C1 (centres undefined),18.5%
17,CC(C)(C)c1cc(-c2n[nH]c(=S)n2-c2ccc(Cl)cc2)n[nH]1,6.2%
18,COc1ccccc1C(=O)Nc1ccc(C(=O)Nc2ccccc2C(=O)O)cc1,59.6% (active)
19,CC(=O)Nc1ccc(NC(=O)c2sc(-c3ccccc3)nc2C)cc1,19.3%
20,Nc1ccc(-c2nc3c(Cl)cc(N)cc3[nH]2)cc1,55.1% (active)
21,O=C(COc1ccccc1)Nc1ccncc1,5.2%
22,COc1cc(NCc2ccccc2O)c2ncccc2c1,-106%
23,CCc1n(CC(O)COCC2CC=CCC2)c2ccccc2[n+]1C (centres undefined),55.3% (active)
24,Cc1csc2c(NC3CCN(Cc4ccccc4)CC3)ncnc12,34.1%

row,Structure (SMILES),inhibition
1,O=C(O)c1cc(-c2ccc(N3CCOCC3)cc2)nn1-c1ccccc1Cl,3.2%
2,COc1ccc(/C=N/NC(=O)CC#N)cc1Oc1nc(Cl)ncc1F,-4%
3,O=C1OCCC1Sc1nnc(-c2ccc3c(c2)OCO3)o1 (centres undefined),28%
4,COc1cc(S(=O)(=O)N2CCCCCC2)ccc1-n1cnnn1,7.9%
5,CC(C)(C)c1ccc(-n2ncc3c2CCCC3NC(=O)CN2CCCC2=O)cc1 (centres undefined),35.8%
6,CCCN(CCC)c1ncnc2c1cnn2-c1ccc(OC)cc1,-123%
7,CC(C)=C(NC(=O)c1ccccc1)C(=O)NCc1ccccc1,-7%
8,Cc1nc2ccc(NC(=O)c3ccc(S(=O)(=O)N(C)c4ccccc4)cc3)cc2s1,35.2%
9,COc1ccc2cnn(CCOc3ccccc3)c(=O)c2c1OC,-68.5%
10,COc1cc(C(=O)N[C@H](C(=O)NC(C)C23CC4CC(CC(C4)C2)C3)C(C)C)cc(OC)c1OC (some centres undefined),4%
11,O=C(NC1CCCCC1)C(c1ccc(O)cc1)N(C(=O)c1cnccn1)c1cccc(F)c1 (centres undefined),3.4%
12,O=C(O)CSCC(=O)Nc1ccc(C2CCCCC2)cc1,73.5% (active)
13,COc1ccccc1NS(=O)(=O)c1cccc(C(=O)NN=C2CCCC2)c1,4.3%
14,CC(=O)Nc1ccc(SC(C)C(=O)NC2CCCC2)cc1 (centres undefined),-6.7%
15,Cc1cccc(C(=O)NC(=S)Nc2ccc(N3CCOCC3)cc2)c1,7.7%
16,Cc1nn(-c2ccccc2)c(Cl)c1/C=N/NC(=O)OC(C)(C)C,-73.9%
17,CCc1nnc(NC(=O)CCC(=O)N2CCN(Cc3ccc(Cl)cc3)CC2)s1,5.9%
18,Cc1cc(C)c2c(N)c(C(=O)NN)sc2n1,0.7%
19,COc1cccc(N2CC(C(=O)Nc3nnc(SCCN4CCOCC4)s3)CC2=O)c1 (centres undefined),14.1%
20,COC(=O)C1=C(C(=O)OC)[C@@H]2N(C)c3ccc(OC)cc3[C@@]23C[C@@H](C(=O)OC)N(C(=O)C2CCC2)C3=N1,-5.5%
21,Cc1[nH]n(-c2cccc(Cl)c2)c(=O)c1-c1ccccc1,17.3%
22,Cc1cccc(C)c1N=C1C(=O)Nc2ccccc21,57.9% (active)
23,CCC(C)(C)NC(=O)C1CC(=O)N(CCc2ccc(F)cc2)C1 (centres undefined),12.1%
24,CCOc1cc(/C=C2\C(=N)N3N=C(C)SC3=NC2=O)ccc1OCCOc1cccc(OC)c1,7.2%

row,Structure (SMILES),inhibition
1,Cc1ccc(S(=O)(=O)Nc2ccccc2C(=O)N2CCN(C)CC2)cc1,4%
2,COc1ccc(-c2ncccc2O)cc1,-2.7%
3,COc1cc(OC)cc(C(=O)N[C@H](C(=O)NCc2ccco2)C(C)C)c1,4.8%
4,O=C(CCS(=O)(=O)c1ccc2c(c1)NC(=O)CS2)NCc1cccs1,0.9%
5,CC1(C)Cc2c(ccc3ccccc23)C2=C(C(=O)N3CCCC3)C(=O)C(=O)N21,52.7% (active)
6,Cc1ccc(-n2c(C)cc(C(=O)COc3cccnc3[N+](=O)[O-])c2C)cc1,30.3%
7,Cc1ccc(CCNC(=O)c2cc(-c3ccncc3)nc3ccc(S(=O)(=O)N4CCOCC4)cc23)cc1,-13.8%
8,CCOc1cc2c3c(c1)C(C)CC(C)(C)N3C(=O)C2=O (centres undefined),10%
9,COc1ccccc1NS(=O)(=O)c1cc(NC(=O)c2cc3ccccc3oc2=O)ccc1C,-25.3%
10,CC(=O)Nc1cccc(-n2nnc(SCC(=O)Nc3ccccc3)n2)c1,0.6%
11,O=C(Nc1nnc(C2CC2)s1)c1ccc(Cl)c(S(=O)(=O)N2CCc3ccccc3C2)c1,41.6%
12,Cc1cc(NC(=O)CSc2nnnn2C)n(-c2ccccc2)n1,6.4%
13,CCN1CCN(c2ncnc3sc(C)c(-c4ccccc4)c23)CC1,35.6%
14,COc1ccc(N(CC(=O)N/N=C/c2ccc3c(c2)OCO3)S(=O)(=O)c2ccc(NC(C)=O)cc2)cc1,-7.5%
15,CN(c1ccc2nc3ccccc3c(=O)n2n1)C1CCCCC1,79% (active)
16,O=C(CSc1nc2ccccc2[nH]1)Nc1cccc(S(=O)(=O)N2CCOCC2)c1,24.9%
17,COc1cc(C(=O)OCC(C)=O)c([N+](=O)[O-])cc1OC,0.4%
18,COc1ccc(-c2cc(=O)oc3cc(OC(C)C(=O)O)ccc23)cc1 (centres undefined),-5.9%
19,CC1CN(CCOc2ccc(Cl)c(Cl)c2)CC(C)O1 (centres undefined),-27.9%
20,CCOC(=O)N1CCN(C(=O)c2ccc(Cn3c(=S)[nH]c4cc(OCC)c(OCC)cc4c3=O)cc2)CC1,43.9%
21,Cc1cc([N+](=O)[O-])ccc1NC(=O)C(C)N1CCN(c2ccccn2)CC1 (centres undefined),12%
22,C[C@H]1O[C@@H](O[C@H]2[C@@H](O)C[C@H](O[C@H]3[C@@H](O)C[C@H](O[C@H]4CC[C@@]5(C)[C@H](CC[C@@H]6[C@@H]5C[C@@H](O)[C@]5(C)[C@@H](C7=CC(=O)OC7)CC[C@]65O)C4)O[C@@H]3C)O[C@@H]2C)C[C@H](O)[C@@H]1O,77.7% (active)
23,Cc1ccc(S(=O)(=O)NCc2ccc(C(=O)N3CCCC3)cc2)cc1,-3.3%
24,Cc1cccc(NS(=O)(=O)c2ccc(C(=O)NCCCN3CCOCC3)cc2)c1C,14.9%

row,Structure (SMILES),inhibition
1,Cc1ccc(C#N)c(SCc2nnc(-c3ccc(Cl)cc3)o2)n1,67.8% (active)
2,CCN(CC)c1ccc2cc(C(N)=O)c(=O)oc2c1,-17.6%
3,O=c1cc(O)c2sc(Nc3cccc(C(F)(F)F)c3)nc2[nH]1,16.5%
4,O=C(Nc1nc(-c2ccc(-c3ccccc3)cc2)cs1)c1cc([N+](=O)[O-])ccc1N1CCOCC1,6%
5,COc1cc(NC(=O)CCS(=O)(=O)c2ccc3c(c2)n(C)c(=O)c(=O)n3C)cc(OC)c1,-1.3%
6,COc1ccc(N2C(=O)C3C4C=CC(c5ccccc5)(C3C2=O)C2C(=O)N(c3ccc(OC)cc3)C(=O)C42)cc1 (centres undefined),8%
7,COc1ccc(-c2nn(C)c(=O)c3ccccc23)cc1NC(=O)COc1ccc(C)cc1,53.6% (active)
8,CCOc1cc(/C=N/NC(=O)c2cc(C3CC3)[nH]n2)ccc1O,-2.8%
9,Cc1cc(C(=O)CN2C(=O)c3ccccc3S2(=O)=O)c(C)n1-c1ccccc1,64.2% (active)
10,O=C(O)c1ccc(-n2cc(-c3cc4ccccc4oc3=O)[nH]c2=S)cc1,27.5%
11,Cc1cc(OCC(=O)NCCCn2ccnc2)c2c(C)c(C)c(=O)oc2c1,-3.4%
12,COCCCN=C1NN=C(c2cc(C)n(-c3ccccc3F)c2C)CS1,-10.1%
13,COc1ccccc1/C=C/C(C)=O,-13.4%
14,COC(=O)c1ccc2nc(NC(=O)C(C)(C)C)sc2c1,-3.1%
15,O=C(CCNC(=O)c1ccco1)Nc1ccccc1N1CCOCC1,-4.7%
16,CSc1ccc(C(=O)C2CCCN(C(=O)CCc3cnn(C)c3)C2)cc1 (centres undefined),11%
17,CSc1ccc(C2N=C(c3ccccc3)NO2)cc1 (centres undefined),-83.4%
18,O=C(CCCn1c(=S)[nH]c2cc3c(cc2c1=O)OCO3)N1CCN(c2ccccc2)CC1,12.2%
19,O=C(CSc1nc(-c2ccco2)cc(C(F)(F)F)n1)N1CCSCC1,13.4%
20,COc1ccc(NC(=O)c2c(NC(=O)CNCc3ccco3)sc3c2CCC3)cc1,6.3%
21,Cc1ccc2nc(NC(=O)c3ccccc3F)sc2c1,-152%
22,COc1ccc(NC(=O)COC(=O)C2CCC(C(C)(C)C)CC2)c([N+](=O)[O-])c1 (centres undefined),16.1%

# — PubChem BioAssay AID1566 (Sanford-Burnham Center for Chemical Genomics, 2009)
